KCNQ2 inh: rat KCNQ2 potassium channel inhibitors, primary screen, cell-based, CHO-K1, FluxOR thallium flux, B-score. 20 min; active compounds read low. B-score at 10 µM. hit rate 1.1% among 310,000. AID 2156, 2009;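 active = fluorescence ratio B-score at most minus 3 library SDs, with starting brightness B-score within 2 library SDs, cut at about -5.5 in these data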
Target sequence (O88943 whole entry, looked up): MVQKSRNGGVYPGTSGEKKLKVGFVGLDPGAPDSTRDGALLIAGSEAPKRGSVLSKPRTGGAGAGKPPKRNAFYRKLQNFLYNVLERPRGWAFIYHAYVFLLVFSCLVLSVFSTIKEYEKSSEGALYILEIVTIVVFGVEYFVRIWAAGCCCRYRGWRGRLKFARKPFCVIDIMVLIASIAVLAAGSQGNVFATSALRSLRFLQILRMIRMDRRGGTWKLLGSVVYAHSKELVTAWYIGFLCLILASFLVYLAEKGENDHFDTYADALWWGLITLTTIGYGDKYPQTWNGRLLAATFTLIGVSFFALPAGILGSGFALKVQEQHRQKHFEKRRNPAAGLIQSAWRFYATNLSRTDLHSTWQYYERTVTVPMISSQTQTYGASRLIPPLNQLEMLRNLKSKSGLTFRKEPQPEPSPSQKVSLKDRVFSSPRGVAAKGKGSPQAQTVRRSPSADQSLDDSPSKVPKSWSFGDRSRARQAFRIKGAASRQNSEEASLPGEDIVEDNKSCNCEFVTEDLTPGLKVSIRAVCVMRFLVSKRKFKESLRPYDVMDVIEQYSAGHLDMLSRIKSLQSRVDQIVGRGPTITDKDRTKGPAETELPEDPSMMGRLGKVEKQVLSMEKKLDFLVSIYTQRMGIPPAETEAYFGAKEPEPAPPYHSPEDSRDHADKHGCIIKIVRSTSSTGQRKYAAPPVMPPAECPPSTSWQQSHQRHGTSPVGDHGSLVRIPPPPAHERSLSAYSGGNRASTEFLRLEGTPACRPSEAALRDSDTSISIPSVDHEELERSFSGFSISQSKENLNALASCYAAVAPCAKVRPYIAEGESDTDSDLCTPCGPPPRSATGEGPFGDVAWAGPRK
KCNQ2 enhance: potentiators of rat KCNQ2 potassium channel. CHO-K1 KCNQ2, FluxOR thallium flux fluorescence; active compounds read high. B-score at 10 µM. hit rate 0.54% among 310,000. AID 2239, 2010;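 active = fluorescence ratio B-score at least 3 SD of library B-scores, with initial fluorescence B-score within 3 of them, cut at about 5.3 in these data; same plate scores as AID 2156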;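 also: B-score of peak minus minimum over baseline fluorescence ratio after K+ and Tl+ stimulus; positive B-score means potentiation of KCNQ2 with more thallium influx and brighter signal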
Kir21 conf inh: mouse Kir2.1 channel blockers, retest, confirmation, cell-based, FluxOR thallium flux, duplicate; hit rate 41% among 2,300; Kir2.1-expressing cells, FluxOR thallium flux fluorescence; active compounds read low; shares compounds with KCNQ2 enhance; Tl flux remaining, % of negative control (active compounds read low), % at 10 µM;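 active = Primary-screen hit whose thallium flux fell at least 3 control SD below untreated wells in both duplicates, with normal baseline fluorescence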;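 also: 0% = blank wells without stimulus and 100% = stimulated no-compound controls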
HEK293 ctr: alters thallium flux in parental HEK293 cells, Kir2.1 counter-screen | shares compounds with KCNQ2 enhance | FluxOR thallium flux fluorescence; 0% = unstimulated blank wells | FluxOR signal as % of negative control (100 = no effect), % at 10 µM | hit rate 19% among 2,300;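 active = dye signal at least 3 control SD above or below untreated wells in both duplicates, raw fluorescence within 3, either direction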;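 also: percent is based on the flux ratio of peak minus minimum fluorescence over baseline F0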
CHO-K1 ctr: nonspecific thallium flux increase in parental CHO-K1, confirmation, counter-screen for KCNQ2 potentiator project, cell-based, FluxOR thallium flux, duplicate. shares compounds with KCNQ2 enhance. parental CHO-K1 cells, FluxOR thallium flux fluorescence; zero = vehicle mean+3SD, 100% = vehicle-minus-blank window. activity increase over 3SD of controls, % at 10 µM. hit rate 43% among 1,200. AID 2282, 2010;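 active = signal rise of at least 3 SD above the untreated control mean, in both duplicate wells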;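 also: counter screen of KCNQ2 potentiator hits so any rise reflects channel-independent effects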
KCNQ1 pot spec: human KCNQ1 channel potentiation off-target, confirmation, selectivity assay for KCNQ2 potentiator project, cell-based, CHO, FluxOR thallium flux; activation over 3SD threshold, % at 10 µM; hit rate 28% among 1,200; shares compounds with KCNQ2 enhance; AID 2283, 2010; CHO KCNQ1 stable, FluxOR thallium flux fluorescence; beyond 3SD, as % of vehicle-control signal;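 active = fluorescence ratio rise of at least 3 SD of vehicle wells above their mean, in both replicate wells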;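 also: 0% = vehicle mean plus 3 SD and 100% = vehicle minus unstimulated blank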
KCNQ2 pot confirm: rat KCNQ2 channel potentiators, confirmation, cell-based, CHO, FluxOR thallium flux, duplicate; shares compounds with KCNQ2 enhance; CHO-KCNQ2 cells, FluxOR thallium flux fluorescence; potentiation, less the hit threshold, % at 10 µM; hit rate 68% among 1,200;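 active = fluorescence ratio rising 3 SD or more over the vehicle control mean in both replicates, plus primary screen hit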;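 also: peak minus minimum thallium fluorescence divided by baseline after K/Tl stimulus; 0% = vehicle mean plus 3 SD and 100% = vehicle minus unstimulated blank difference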
Kir21 spec: mouse Kir2.1 channel activation off-target, confirmation, selectivity assay for KCNQ2 potentiator project, cell-based, HEK293, FluxOR thallium flux; shares compounds with KCNQ2 enhance; HEK293 Kir2.1, FluxOR thallium flux fluorescence; activity over 3SD threshold, % at 10 µM; hit rate 2% among 1,200;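 active = fluorescence ratio rise of at least 3 SD above the vehicle-control mean, seen in both replicates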;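 also: 0% = vehicle mean plus 3 SD and 100% = vehicle minus no-stimulus blank window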
KCNQ2 W236L MoA: potentiators of retigabine-insensitive KCNQ2 W236L, mechanism study for KCNQ2 potentiator project, cell-based, rat KCNQ2 W236L, CHO, automated patch clamp; automated patch clamp current; hit rate 10% among 940; current increase over 3SD of negative controls (%), active compounds read high, % at 25 µM; shares compounds with KCNQ2 enhance; AID 2558, 2010;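 active = current increase at least 3 SD of the untreated controls above them in both duplicate recordings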
Starred values were filed as active, the others as inactive; i = inactive; · = not tested or not shown. Most compounds without a hit are left out; they make up all but 1.6% or so of the library.

SMILES	KCNQ2 inh	KCNQ2 enhance	Kir21 conf inh	HEK293 ctr	others
CN(C)S(=O)(=O)c1cc(NC(=O)Cn2ccsc2=N)ccc1Cl	i	·	·	·
CCOC(=O)Cn1c(=N)n(CCOc2ccc(Br)cc2)c2ccccc21	i	·	36%*	i
CCOCCCN(Cc1ccco1)S(=O)(=O)c1csc(C(N)=O)c1	i	·	·	·
CCOc1ccc(-n2ccc(=O)c(C(=O)O)n2)cc1	i	·	·	·
CCN(c1ccccc1)S(=O)(=O)c1ccc(F)cc1	i	·	54%*	i
C#CCOCCOCCOCCNc1nc(N2CCN(C(=O)C([C@@H](C)CC)n3cc(C(N)Cc4ccc(O)cc4)nn3)CC2)nc(N2CCN(C(=O)[C@H](CCC(=O)O)n3cc(C(N)CO)nn3)CC2)n1 (some centres undefined)	i	·	·	·
Cc1ccc(CN2CCC(c3cc(-c4ccc(Cl)cc4)n[nH]3)CC2)cc1	i	·	·	·
COc1cc(OC)cc(C(=O)NCCCCNC(=O)c2cc(OC)cc(OC)c2)c1	i	0.22	·	·
Cc1cc(O)cc(C)c1NS(=O)(=O)c1ccc2ccccc2c1	i	2.7	56%*	i
N#Cc1ccccc1S(=O)(=O)N1CCN(C(=O)C2CCC2)CC1	i	1.1	·	·
CCc1noc(C)c1C(=O)Nc1cc(Cl)ccc1N1CCCC1	i	·	·	·
COCCOC(=O)/C(=C/c1ccc(OC(=O)c2ccccc2)cc1)C(C)=O	i	0.27	·	·
N#Cc1c(C(F)(F)F)cc(-c2ccccc2)nc1SCc1nc(N)nc(N2CCOCC2)n1	i	10*	i	i	CHO-K1 ctr=-19;KCNQ1 pot spec=-22;KCNQ2 pot confirm=17*;Kir21 spec=-17;KCNQ2 W236L MoA=i
COC(=O)c1cn(NC(=O)c2cc(OC)cc(OC)c2)c(=O)c2ccccc12	i	0.43	·	·
COc1ccc(-c2nc(CS(=O)CC(=O)NCc3ccc(Cl)cc3)c(C)o2)cc1OC (centres undefined)	i	·	·	·
CCOC(=S)N/C(=N\S(=O)(=O)c1ccc(C)cc1)c1ccccc1	i	2.5	·	·
N=c1c2c(-c3ccccc3)c(-c3ccccc3)n(Cc3ccco3)c2ncn1Cc1ccco1	-6.9*	-6.9	54%*	i
Cc1nc(N/C(N)=N/S(=O)(=O)c2ccc([N+](=O)[O-])cc2)nc2ccccc12	i	0.11	·	·
CCN1CCN(S(=O)(=O)c2ccc(Cl)c(C(=O)N(C)Cc3ccc(F)cc3)c2)CC1	i	0.54	·	·
CSc1nc2sc3c(c2c(=S)[nH]1)CC(C)(C)OC3	i	15*	i	401%*	CHO-K1 ctr=-15;KCNQ1 pot spec=-4;KCNQ2 pot confirm=82*;Kir21 spec=-3;KCNQ2 W236L MoA=i
C=CCNC(=O)C(=O)Nc1cc2c3c(c1)CCC(=O)N3CCC2	i	0.17	·	·
Cc1cc(OCc2cc(C(=O)N(C)Cc3ccccn3)no2)cc(C)c1Cl	i	·	·	·
Nc1nc(-c2ccc3c(c2)CCCC3)c(CC(=O)O)s1	i	·	·	·
Cc1nc(C)c(-c2csc(Nc3ccccn3)n2)s1	i	5.7*	i	i	CHO-K1 ctr=-14;KCNQ1 pot spec=15*;KCNQ2 pot confirm=26*;Kir21 spec=-28;KCNQ2 W236L MoA=40%*
O=C(C/C=N/OCc1c(Cl)cccc1Cl)c1cnc(-c2ccccc2)s1	i	·	·	·
SMILES	KCNQ2 inh	KCNQ2 enhance	Kir21 conf inh	HEK293 ctr	others
Cc1cccc(CS(=O)(=O)c2ncc(Cl)c(C(=O)Nc3c(C)cccc3C)n2)c1	i	·	i	i
COc1ccc(NC(=O)Nc2ccc3c(c2)OCO3)c(C)c1	i	·	·	·
Clc1ccc(-c2cc(C3CCNCC3)[nH]n2)cc1	i	·	38%*	i
C=CCc1ccc(OCCCNCc2ccccc2)c(OC)c1	i	3.3	42%*	i
O=[N+]([O-])c1ccc(NC(=S)NCc2ccc(F)cc2)cc1	i	21*	·	·	CHO-K1 ctr=-7;KCNQ1 pot spec=11*;KCNQ2 pot confirm=42*;Kir21 spec=-51;KCNQ2 W236L MoA=i
O=C(NC(=S)Nc1ccccc1)c1cc(-c2ccccc2)nc2ccccc12	i	17*	i	131%*	CHO-K1 ctr=-13;KCNQ1 pot spec=-21;KCNQ2 pot confirm=1.7*;Kir21 spec=-34;KCNQ2 W236L MoA=i
Cn1c(=O)cc(SCC(=O)NCC2CCCO2)c2ccc(Cl)cc21 (centres undefined)	i	6.2*	i	i	CHO-K1 ctr=-15;KCNQ1 pot spec=92*;KCNQ2 pot confirm=-9;Kir21 spec=-50
COc1ccccc1CC1S/C(=N/N=C/c2ccco2)NC1=O (centres undefined)	i	·	·	·
COc1ccc(NC(=O)c2c(NC(=O)CNCc3ccco3)sc3c2CCC3)cc1	i	·	·	·
COc1ccccc1OCCNC(=O)c1ccc2c(c1)CCC2	i	0.36	·	·
CC(C)(C)C(=O)Nc1cccc(OC(F)(F)C(F)Cl)c1 (centres undefined)	i	5.8*	i	i	CHO-K1 ctr=-15;KCNQ1 pot spec=11*;KCNQ2 pot confirm=30*;Kir21 spec=-40;KCNQ2 W236L MoA=i
COC(=O)C1CCN(C(=O)COC(=O)c2oc3ccc(OC)cc3c2C)CC1	i	·	·	·
CC(NC(=O)c1ccc(Br)cc1)c1ccc2c(c1)CCCC2 (centres undefined)	i	7.6*	i	i	CHO-K1 ctr=43*;KCNQ1 pot spec=-2;KCNQ2 pot confirm=40*;Kir21 spec=-29;KCNQ2 W236L MoA=i
COC(=O)c1ccccc1NC(=O)CSc1nnc(-c2cccnc2)n1N	i	0.3	·	·
CCCn1c(=O)c(C(=O)NCc2cccnc2)c(O)c2ccccc21	i	·	·	·
N=c1n(CCN2CCCC2)c2ccccc2n1CC(O)c1ccco1 (centres undefined)	i	0.01	·	·
C=CCOc1ccc(CNn2cn[nH]c2=S)cc1	i	0.06	·	·
Cc1cccc(CC(=O)NCC2CCCCC2)c1	i	9.4*	i	i	CHO-K1 ctr=39*;KCNQ1 pot spec=-18;KCNQ2 pot confirm=28*;Kir21 spec=-27;KCNQ2 W236L MoA=i
Cc1ccc(/C=C/C(=O)N2CC(C)CC(C)C2)o1 (centres undefined)	i	6.2*	i	i	CHO-K1 ctr=-7;KCNQ1 pot spec=-7;KCNQ2 pot confirm=-1;Kir21 spec=-38;KCNQ2 W236L MoA=i
Cc1c(C(=O)NC(C)C)c(-c2ccccc2)nn1-c1ccccc1	i	·	·	·
CC(=O)N1CCN(C(=O)CSc2nnc(C)n2-c2ccccc2)CC1	i	·	·	·
Cc1ccc(CNC(=O)c2cn(C3CCCCC3)c(=O)c3c2c2ccccc2n3C)o1	i	·	·	·
